High-throughput results (PubChem BioAssay)
ABHD5 PLIN5 PPI = blocks binding of human ABHD5 to perilipin-5 | 360,000 tested, 0.78% active | inhibition, % at 4 µM | Split G. princeps luciferase complementation, luminescence, 4 h | Q00G26+Q8WTS1;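 active = inhibition above the mean inhibition across every tested compound plus 3 SD, cut at about 22% in these data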
NTR1 agonist = NTR1 (human) agonism; 330,000 tested, 0.17% active; P30989; activation, % at 20 µM; NTR1-U2OS beta-arrestin-GFP spot imaging, agonist mode;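 active = activation at or above 40% of the spot to cytoplasm intensity ratio, with at least 20 cells analyzed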
Target sequence (P30989 whole entry, looked up): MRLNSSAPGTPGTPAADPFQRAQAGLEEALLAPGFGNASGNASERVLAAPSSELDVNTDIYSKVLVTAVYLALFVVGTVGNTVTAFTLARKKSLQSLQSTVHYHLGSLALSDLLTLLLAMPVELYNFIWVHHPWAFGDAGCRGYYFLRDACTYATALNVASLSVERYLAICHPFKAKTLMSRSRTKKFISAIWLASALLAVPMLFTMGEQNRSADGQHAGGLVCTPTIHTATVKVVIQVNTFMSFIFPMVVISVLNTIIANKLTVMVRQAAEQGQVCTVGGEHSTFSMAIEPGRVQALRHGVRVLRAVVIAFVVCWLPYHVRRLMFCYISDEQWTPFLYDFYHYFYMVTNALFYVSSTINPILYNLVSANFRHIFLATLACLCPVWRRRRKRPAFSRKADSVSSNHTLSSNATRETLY
Granule exo inh = lytic granule exocytosis inhibition. TALL-104 LAMP-1 surface exposure, flow cytometry; cells stimulated with thapsigargin and PMA. 360,000 tested, 0.66% active. inhibition, % at 10 µM;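 active = inhibition above about 55%, limit read from the data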
Beta2AR agonist = human beta-2 adrenergic receptor agonism by FAP | response, % (test concentration not listed) | P07550 | 340,000 tested, 0.43% active | AID 504454 | Am2.2-beta2AR cells, FAP receptor internalization, flow cytometry;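 active = response above a set limit, near 3 SD of response in nonfluorescent compounds, cut at about 42% in these data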
m5-HT2A agonist = activates the mouse 5-HT2A serotonin receptor; 360,000 tested, 0.66% active; CHO-K1 mHTR2A beta-arrestin complementation, luminescence; percent of 30 µM serotonin response; activation, % at 7.6 µM; P35363;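 active = activation above a run cutoff, the mean activation of all tested compounds plus 3 SD, cut at about 14% in these data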
NTR1 ag conf = NTR1 (human) agonism, confirmed; shares compounds with NTR1 agonist; NTR1-U2OS beta-arrestin-GFP translocation imaging; activation, % at 20 µM; 480 tested, 38% active; AID 504550;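 active = mean activation at 20 µM of at least 40%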
Beta2AR ag CP1 = human beta-2 adrenergic receptor agonism, cherry pick; shares compounds with Beta2AR agonist; Am2.2-beta2AR cells, FAP surface receptor, flow cytometry; stronger effect = lower value; percent response (surface receptor), % at 10 µM; 1,100 tested, 25% active; AID 540358;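 active = surface receptor percent response at or below 58%, roughly 3 SD from nonfluorescent compounds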
FAP fluor counter = flagged in Am2.2 fluorescence counterscreen for beta-2AR agonists; shares compounds with Beta2AR agonist; Am2.2 cells, FAP fluorogen flow cytometry; stronger effect = lower value; calls only at 10 µM; 1,100 tested, under 10 active; AID 588765;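 active = percent response below a set limit in fluorescence channel 1 and below 50% in channel 8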
Exocytosis CP01 = lytic granule exocytosis inhibition | shares compounds with Granule exo inh | TALL-104 cells, LAMP-1 externalization, flow cytometry; stimulated with PMA plus thapsigargin | inhibition, % at 10 µM | 1,500 tested, 11% active | AID 651954; in the data active = inhibition above about 60%
Large screens that a line does not name were inactive (follow-up assays come after a bar, where shown). A selection: hits, their analogues and other compounds. The true share with any hit is near 2.3%.

CCCCCCCCCCOC(=O)Cn1c(COc2ccc(OC)cc2)[n+](C)c2ccccc21	NTR1 agonist 50, Granule exo inh 65 | NTR1 ag conf 65 | Beta2AR ag CP1 inactive | FAP fluor counter inactive
C[C@H]1CN([C@@H](C)CO)C(=O)c2cccc(NC(=O)Nc3ccc(F)cc3)c2O[C@@H]1CN(C)Cc1ccc(C(=O)O)cc1	none
Cc1nc2cc(C(F)(F)F)ccc2n1C	none
O=C(O)c1cccc(S(=O)(=O)Nc2ccc(Oc3ccccc3)cc2)c1	none
CCCc1cc(=O)oc2cc(C)cc(OCC(=O)NCCCN3CCOCC3)c12	none
Cc1ccc(CN(C)c2nc(-c3cccnc3)nc3ccccc23)o1	Beta2AR agonist 45 | Beta2AR ag CP1 inactive | FAP fluor counter inactive
CCOc1ccc(NC(=O)c2sc3nc(C)nc(N4CCOCC4)c3c2C)cc1	Beta2AR agonist 69 | Beta2AR ag CP1 inactive | FAP fluor counter inactive
CC1CCN(CCCNC(=O)C2CCN(S(=O)(=O)N3CCCCC3)CC2)CC1	none
O=S(=O)(N(Cc1ccccc1)[C@H](CO)Cc1ccccc1)N(Cc1ccccc1)[C@H](CO)Cc1ccccc1	none
COc1ccc(OCC(=O)Nc2ccc3c(c2)nc(CCN2CCN(C)CC2)n3C)cc1	Beta2AR agonist 52 | Beta2AR ag CP1 inactive | FAP fluor counter inactive
CCN(CCNCC(O)COc1ccccc1C(C)C)c1cccc(C)c1 (stereo not drawn)	NTR1 agonist 54, Beta2AR agonist 45 | NTR1 ag conf inactive | Beta2AR ag CP1 inactive | FAP fluor counter inactive
CCOc1cc(CNCCc2ccc(S(N)(=O)=O)cc2)ccc1OCc1ccc(Cl)cc1	ABHD5 PLIN5 PPI 28, Granule exo inh 103, Beta2AR agonist 50 | Beta2AR ag CP1 31 | FAP fluor counter inactive | Exocytosis CP01 94
O=C1CC(C(=O)Nc2ccc(C(=O)N3CCOCC3)cc2)C2(CCCCC2)O1 (stereo not drawn)	Beta2AR agonist 52 | Beta2AR ag CP1 inactive | FAP fluor counter inactive
CC(=O)c1c(C)[nH]c(C(=O)COC(=O)COc2ccccc2F)c1C	none
Cc1cc(F)ccc1S(=O)(=O)Nc1ccccc1C(=O)Nc1ccccc1-c1nc2ccccc2[nH]1	NTR1 agonist 53, Granule exo inh 90 | NTR1 ag conf 72 | Exocytosis CP01 94
CC1=C/C(=N\NC(=S)NCc2ccccc2)CC1	none | Beta2AR ag CP1 inactive | FAP fluor counter inactive
CCOc1ccc(/C=C/c2[nH]c(=O)[nH]c(=O)c2[N+](=O)[O-])cc1	none
CCN(CC)S(=O)(=O)c1cc(NC(=O)C2=COCCO2)ccc1Cl	Beta2AR agonist 115 | Beta2AR ag CP1 24 | FAP fluor counter inactive
O=C(Nc1cccc(-c2nc3ncccc3o2)c1)c1sc2cc(Cl)ccc2c1Cl	Beta2AR agonist 42 | Beta2AR ag CP1 12 | FAP fluor counter inactive
COc1ccccc1N(CC(=O)NCCSCc1ccccc1)S(=O)(=O)c1ccccc1	none (no result: NTR1 agonist, Beta2AR agonist)
Cc1ccc(-c2nc(CC(=O)Nc3cccc(S(=O)(=O)NC4=NCCC4)c3)cs2)cc1	none
Cc1cc(C)cc(OC(=O)COc2ccccc2C)c1	none
COc1ccc(OC)c(S(=O)(=O)Nc2ccc(O)c3ccccc23)c1	Granule exo inh 85, Beta2AR agonist 52 | Beta2AR ag CP1 inactive | FAP fluor counter inactive | Exocytosis CP01 inactive
Clc1ccccc1OCc1nnc(-c2ccccc2)o1	none
Clc1ccc(CN2CCc3c([nH]c4ccccc34)C2)cc1Cl	NTR1 agonist 65, Granule exo inh 58 | NTR1 ag conf inactive | Exocytosis CP01 inactive
COc1cccc(OC)c1C(=O)Oc1ccc2c(c1)O/C(=C\c1ccncc1)C2=O	NTR1 agonist 52, Granule exo inh 60 | NTR1 ag conf 56 | Exocytosis CP01 inactive
CC(C)(C)NC(=O)C(c1ccc(C#N)cc1)n1c(=O)c(-c2ccccc2)nc2ccccc21 (stereo not drawn)	none (no result: NTR1 agonist, Beta2AR agonist)
CC(C)Nc1ccc(Nc2ccnc3cc4ccccc4cc23)cc1	NTR1 agonist 51, Granule exo inh 79, Beta2AR agonist 80 | NTR1 ag conf 85 | Beta2AR ag CP1 inactive | FAP fluor counter inactive | Exocytosis CP01 inactive
O=C(O)CC1(CC(=O)Nc2cc3ccccc3cn2)CCCCC1	none
CCOC(=O)c1ccc(NC(=O)c2ccc(C)c(S(=O)(=O)N3CCOCC3)c2)cc1	NTR1 agonist 52, Granule exo inh 76 | NTR1 ag conf 70 | Exocytosis CP01 74
Cc1ccsc1CN(C)C(=O)C(NC(=O)c1cccc(S(=O)(=O)N2CCOCC2)c1)C(C)C (stereo not drawn)	none
CC(C)n1c(SCC(=O)NC2CCCCC2)nnc1-c1ccco1	none
CCOc1ccc(CN(C)c2nc(-c3cccnc3)nc3ccccc23)cc1OC	none | Beta2AR ag CP1 inactive | FAP fluor counter inactive
Cc1ccc(C)c(NC(=O)C(c2ccccc2)N2CCOCC2)c1 (stereo not drawn)	none | Beta2AR ag CP1 inactive | FAP fluor counter inactive
CN(C)S(=O)(=O)c1cccc(NC(=O)c2cccc(N3C(=O)CCC3=O)c2)c1	none
COC(=O)N1CCCCC1c1cc(C(=O)Nc2ccc(OC)cc2C)no1 (stereo not drawn)	none (no result: NTR1 agonist, Beta2AR agonist)
COc1cccc(/C=N/NC(=S)Nc2cccc(S(=O)(=O)N(C)C)c2)c1	none | Beta2AR ag CP1 inactive | FAP fluor counter inactive
COc1ccc(Cn2c(SCc3cc(C)ccc3C)nc3cc(OC)c(OC)cc3c2=N)cc1	NTR1 agonist 48, Beta2AR agonist 43 | NTR1 ag conf inactive | Beta2AR ag CP1 20 | FAP fluor counter inactive
O=C(Nc1ccc2oc(-c3ccccc3F)nc2c1)c1ccc2c(c1)OCCO2	NTR1 agonist 46, Granule exo inh 85 | NTR1 ag conf 53 | Beta2AR ag CP1 inactive | FAP fluor counter inactive | Exocytosis CP01 inactive
NNC(=O)c1ccc(CSc2cccc3cccnc23)cc1	none
Cc1nsc2nc3c(F)c(F)c(F)c(F)c3cc12	none
O=C(CCN1CCCCC1)c1ccc2c(c1)OCCO2	none
O=C(Nc1ccc(Cc2ccncc2)cc1)c1cccc([N+](=O)[O-])c1	none
CCOC(=O)c1c(-c2ccc(C)o2)csc1NC(=O)CN1CCOCC1	none
Fc1ccc(Nc2nc(NCc3ccco3)c3ccccc3n2)cc1	Granule exo inh 86 | Beta2AR ag CP1 inactive | FAP fluor counter inactive | Exocytosis CP01 inactive
CCn1c(SCC(=O)N2CCCC2)nnc1-c1ccc(N)cc1	Beta2AR agonist 86 | Beta2AR ag CP1 6.8 | FAP fluor counter inactive
Cc1ccc(CNc2nc(-c3cccnc3)nc3ccccc23)cc1	Granule exo inh 105 | Beta2AR ag CP1 inactive | FAP fluor counter inactive | Exocytosis CP01 inactive
